Test results from PubChem BioAssay (NCATS).
Inconclusive results are not listed. Calls of active or inactive are those of the source. The call rests on the fitted dose curve; in most records, active means well fitted curve in the direction sought with a large enough effect; inconclusive means small, poorly fitted or top-dose-only effect, or another doubt; inactive means no such curve, though single readings can be large; an effect the other way counts as inactive or inconclusive.

Assays:
[1] = molecular target: Calcium and integrin-binding protein 1 (Homo sapiens) (UniProt Q99828); experiment: Primary qHTS for Identification of Calcium Integrin Binding Protein 1 (CIB1) Competitor (AID 1508620);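 further: GST tagged CIB1 binding a fluorescein labelled alphaIIb integrin peptide tracer; top concentration of the series differs between compounds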
Sequence of Calcium and integrin-binding protein 1 (Homo sapiens) (Q99828 whole entry, looked up): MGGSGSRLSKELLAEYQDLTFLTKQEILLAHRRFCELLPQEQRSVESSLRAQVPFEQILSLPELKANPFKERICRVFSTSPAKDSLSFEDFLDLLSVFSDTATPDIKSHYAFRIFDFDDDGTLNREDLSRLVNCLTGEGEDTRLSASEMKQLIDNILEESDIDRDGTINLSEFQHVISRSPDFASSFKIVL
Procedure, shortened: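 Fluorescence polarization competition: CIB1-GST (1 uM final) preincubated with compound 15 min at room temperature, then FITC-labeled alphaIIb peptide (100 nM final) added for another 15 min. Polarization read at Ex 480/Em 540.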

[2] = Primary qHTS for inhibitors of nuclear receptor binding SET domain protein 2 (NSD2) in an isogenic RCH-ACV NSD2 p.E1099K mutant (9B) (AID 1645876); further: nearly all actives have a fitted effect of over 70% in size
[3] = Primary qHTS for inhibitors of nuclear receptor binding SET domain protein 2 (NSD2) in an RCH-ACV wild type WT cells (2C) (AID 1645877); further: nearly all actives have a fitted effect of over 70% in size
On the % scale 0 is the no-effect control and ±100 the full control effect.

CC(=O)OC[C@]12[C@H](OC(C)=O)[C@H](OC(=O)c3ccccc3)[C@@H]3[C@@H](OC(C)=O)[C@]1(OC3(C)C)[C@H](C)C[C@H](OC(=O)c1ccccc1)[C@@H]2OC(=O)c1ccccc1
inactive: Potency [1] | Potency [2] | Potency [3]

CC1(C)CC[C@]2(C(=O)O[C@@H]3O[C@H](CO)[C@@H](O)[C@H](O)[C@H]3O)CC[C@]3(C)C(=CCC4[C@@]5(C)C[C@H](O)[C@H](O[C@@H]6OC[C@@H](O)[C@H](O)[C@H]6O)[C@@](C)(CO)C5CC[C@]43C)C2C1 (stereo not given in full)
inactive: Potency [1] | activity change, negative = viability loss [2] 1.45% [at 9.23 µM] | activity change, negative = cell killing [3] 2.07% [at 9.23 µM]

COc1cc(C2CC(=O)Nc3c2cc(Br)c2ccccc32)cc(OC)c1OC (stereo not given)
inactive: Potency [1] | Potency [2] | Potency [3]

C/C=C1/[C@H](O[C@@H]2O[C@H](CO)[C@@H](O)[C@H](O)[C@H]2O)OC=C(C(=O)OC)[C@H]1CC(=O)OCCc1ccc(O)c(O)c1
inactive: Potency [1] | Potency [2] | Potency [3]

COc1cc(/C=C/C(=O)O[C@@H]2O[C@H](CO)[C@@H](O)[C@H](O)[C@H]2O)ccc1O
inactive: Potency [1] | Potency [2] | Potency [3]

O=C(O)c1ccnc2cc(C(OCC3CCC(F)(F)CC3)c3ccccc3Cl)[nH]c12 (stereo not given)
inactive: Potency [1] | Potency [2] | Potency [3]

CC(C)C1(O)C=C2C(=O)CC3C(C)(C(=O)O)CCCC3(C)C2CC1 (stereo not given)
inactive: Potency [1] | Potency [2] | Potency [3]

C[C@H]1[C@H](C)C[C@@H](C(=O)O)C2CC[C@]3(C)C(=CC[C@@H]4[C@@]5(C)CC[C@H](O)C(C)(C)[C@@H]5CC[C@]43C)[C@@H]21 (stereo not given in full)
inactive: Potency [1] | Potency [2] | Potency [3]

C=C1C(OC(C)=O)CCC2(C)CC3(O)OC(=O)C(C)=C3CC12 (stereo not given)
inactive: Potency [1] | Potency [2] | Potency [3]

CC(=O)OC1C(O)C(C)(O)C(/C=C/C(=O)O)C2(C)CCCC(C)(C)C12 (stereo not given)
inactive: Potency [1] | Potency [2] | Potency [3]

C=C(CCO)C(=O)OCC1OCC(OC(=O)C(=C)CCO[C@@H]2O[C@H](COC(=O)C(=C)CCO[C@@H]3O[C@H](CO)[C@@H](O)[C@H](O)[C@H]3O)[C@@H](O)[C@H](O)[C@H]2O)C(O)C1O (stereo not given in full)
inactive: Potency [1] | Potency [2] | Potency [3]

C/C(CO)=C1/CCC23COC(C2)C(O)(C(=O)O)CCC13 (stereo not given)
inactive: Potency [1] | Potency [2] | Potency [3]

C=C(C)C(O)COc1ccc(CC(=O)O)cc1 (stereo not given)
inactive: Potency [1] | Potency [2] | Potency [3]

CC1OC(OC2C(OC3C(O[C@H]4CC[C@@]5(C)C(CC[C@]6(C)C5C(=O)CC5=C7CC(C)(C)CC(O)[C@]7(C)CC[C@]56C)C4(C)C)OC(C(=O)O)C(O)C3O)OCC(O)C2O)C(O)C(O)C1O (stereo not given in full)
inactive: Potency [1] | outcome [2] inactive [at 9.23 µM] | outcome [3] inactive [at 9.23 µM]

CC(C)CC(=O)OC[C@@]1(O)C[C@@]23CC[C@H]4[C@@](C)(CCC[C@@]4(C)C(=O)O)[C@@H]2CC[C@@H]1C3
inactive: Potency [1] | Potency [2] | Potency [3]

C=C1CC23CC1CCC2C12OC(=O)C(C)(C(O)C(O)C1O)C2C3C(=O)O (stereo not given)
inactive: Potency [1] | Potency [2] | Potency [3]

CC(=O)OCC1OC(O[C@H]2CC[C@]34C[C@]35CC(O)[C@]3(C)[C@@H]([C@H](C)CC/C=C(\C)C(=O)O)C(O)C[C@@]3(C)C5CC[C@H]4C2(C)C)C(O)C(O)C1OC1OCC(O)C(O)C1O (stereo not given in full)
inactive: Potency [1] | activity change, negative = viability loss [2] -5.86% [at 9.23 µM] | activity change, negative = cell killing [3] -13.7% [at 9.23 µM]

C[C@@H]1[C@H](O)[C@@H]2OC(=O)C3=C2[C@H](CCC3)[C@@]12C[C@@H](c1ccoc1)OC2=O
inactive: Potency [1] | Potency [2] | Potency [3]

CC(=O)OC1C(C)C2C(OC3OC(CO)C(O)C(O)C3O)OC=C(C(=O)O)C2C1OC(=O)c1ccccc1 (stereo not given)
inactive: Potency [1] | Potency [2] | Potency [3]

C=C(C(=O)O)C1CC(OC(=O)CC(C)CC)C2(C)CCCC(=C)C2C1 (stereo not given)
inactive: Potency [1] | Potency [2] | Potency [3]

CCCO[C@@H]1O[C@H](CO)[C@@H](O)[C@H](O)[C@H]1O[C@@H]1OC[C@@H](O)[C@H](O)[C@H]1O
inactive: Potency [1] | Potency [2] | Potency [3]

CC12CC34CC(O)C5C(CO)(CO)CC(=O)CC5(C)C3CC1C2C4 (stereo not given)
inactive: Potency [1] | Potency [2] | Potency [3]

CC1=COC(OC2OC(CO)C(O)C(O)C2O)C2C(CO)CC(OC(=O)/C=C/c3ccc(O)cc3)C12 (stereo not given)
inactive: Potency [1] | Potency [2] | Potency [3]

C[C@@H]1O[C@@H](O[C@H]2[C@H](O[C@H]3[C@H](O[C@H]4CC[C@@]5(C)C(CC[C@]6(C)C5CC=C5[C@@H]7CC(C)(C)C[C@@H](O)[C@]7(C)CC[C@]56C)C4(C)C)O[C@H](C(=O)O)[C@@H](O)[C@@H]3O)O[C@H](C(=O)O)[C@H](O)[C@@H]2O)[C@H](O)[C@H](O)[C@H]1O (stereo not given in full)
inactive: Potency [1] | outcome [2] inactive [at 9.23 µM] | outcome [3] inactive [at 9.23 µM]

CC1=C2C(=O)C=C(CO[C@@H]3O[C@H](CO)[C@@H](O)[C@H](O)[C@H]3O)[C@@H]2[C@H]2OC(=O)[C@H](C)[C@@H]2CC1
inactive: Potency [1] | Potency [2] | Potency [3]

CC(=O)OC1CC(C(C)(C)O)OC2CCC3(C)OC4=C(C(=O)C=C5C(C)C(OC(C)=O)C6(C)C(C)OC546)C(O)C3C12C (stereo not given)
inactive: Potency [1] | Potency [2] | Potency [3]

C[C@@H]1C(=O)O[C@H]2[C@H]1CC[C@@]1(C)C(=O)C=C[C@@](C)(O)[C@H]21
inactive: Potency [1] | Potency [2] | Potency [3]

C=Cc1ccc(O[C@@H]2O[C@H](CO[C@@H]3O[C@@H](C)[C@H](O)[C@@H](O)[C@H]3O)[C@@H](O)[C@H](O)[C@H]2O)cc1
inactive: Potency [1] | Potency [2] | Potency [3]

COc1ccc(CCC(=O)O)c(O[C@@H]2O[C@H](CO)[C@@H](O)[C@H](O)[C@H]2O)c1
inactive: Potency [1] | Potency [2] | Potency [3]

CC(C)(O)c1ccc2c(c1)C(=O)C[C@H]1[C@](C)(C(=O)O)CCC[C@]21C
inactive: Potency [1] | Potency [2] | Potency [3]

CC(=O)O[C@@H]1[C@@H](O)[C@H](C)O[C@@H](O[C@H]2[C@@H]3C=CO[C@@H](O[C@@H]4O[C@H](CO)[C@@H](O)[C@H](O)[C@H]4OC(C)=O)[C@@H]3[C@@]3(CO)O[C@@H]23)[C@@H]1OC(=O)/C=C/c1ccc(O)cc1
inactive: Potency [1] | Potency [2] | Potency [3]

C=CCC1=C[C@]2(OC)[C@H](C)[C@@H](c3ccc(OC)c(OC)c3)O[C@]2(OC)CC1=O
inactive: Potency [1] | Potency [2] | Potency [3]

COC(=O)[C@]1(C)CCC[C@@]2(C)[C@@H]3CC[C@@H]4C[C@@]3(CC[C@@H]21)C[C@H]4C(=O)O
inactive: Potency [1] | Potency [2] | Potency [3]

Cc1cn2cc(CC(=O)N3CCC4(CC3)CN(Cc3ccc(-n5nccn5)cc3Cl)C4)nc2s1
inactive: Potency [1] | Potency [2] | Potency [3]

CC1(C(=O)O)CCCC2(C)C3CC4C5CC3(CCC12)CC45C (stereo not given)
inactive: Potency [1] | Potency [2] | Potency [3]

CC(C)=CCC/C(C)=C/CO[C@@H]1O[C@H](CO[C@@H]2OC[C@](O)(CO)[C@H]2O)[C@@H](O)[C@H](O)[C@H]1O
inactive: Potency [1] | Potency [2] | Potency [3]

CCCC/C=C\CCCCCc1cc(=O)c2ccccc2n1C
inactive: Potency [1] | Potency [2] | Potency [3]

C=C(C)[C@@H]1CC[C@]2(CO)CC[C@]3(C)[C@H](CC[C@@H]4[C@@]5(C)CC[C@H](O)C(C)(C)[C@@H]5CC[C@]43C)[C@@H]12
inactive: Potency [1] | Potency [2] | Potency [3]

COc1cc2c(c(OC)c1O)C(c1ccc(O)cc1)C1C(=O)OC3C(COC(=O)C1=C2)OC(CO)(OC1OC(COC(=O)/C=C/c2ccc(OC4OC(C)C(O)C(O)C4O)cc2)C(O)C(O)C1O)C3O (stereo not given)
inactive: Potency [1] | activity change, negative = viability loss [2] -11.1% [at 9.23 µM] | activity change, negative = cell killing [3] -15.9% [at 9.23 µM]

OC[C@H]1O[C@@H](OC[C@H]2O[C@@H](OCc3ccccc3)[C@H](O)[C@@H](O)[C@@H]2O)[C@H](O)[C@@H](O)[C@@H]1O
inactive: Potency [1] | Potency [2] | Potency [3]

CC(C)(O)[C@@H]1CC[C@]2(CO)[C@@H](O)CC[C@](C)(O)[C@H]2[C@@H]1O[C@@H]1O[C@H](CO)[C@@H](O)[C@H](O)[C@H]1O
inactive: Potency [1] | Potency [2] | Potency [3]

C=C1C2(C)CC3C4(C)OC(C5OC56C4=CC(=O)OC6(C)C)C3(C)C13C(=O)OC(C)C3(O)C2=O (stereo not given)
inactive: Potency [1] | Potency [2] | Potency [3]

O=C(O)C[C@H]1CCC(=O)[C@@H]1C/C=C\CCO
inactive: Potency [1] | Potency [2] | Potency [3]

C[C@@H]1O[C@@H](O[C@H]2[C@H](Oc3cc(O)c(C(=O)CCc4ccc(O)cc4)c(O)c3)O[C@H](CO)[C@@H](O)[C@@H]2O)[C@H](O)[C@H](O)[C@H]1O
inactive: Potency [1] | Potency [2] | Potency [3]

CC(CC(C)O[C@@H]1O[C@H](CO)[C@@H](O)[C@H](O)[C@H]1O)OC(=O)/C=C/c1ccc(O)cc1 (stereo not given in full)
inactive: Potency [1] | Potency [2] | Potency [3]

O=C(O)/C=C/c1ccc(O[C@@H]2O[C@H](CO)[C@@H](O)[C@H](O)[C@H]2O)cc1
inactive: Potency [1] | Potency [2] | Potency [3]

C/C(=C\CCC(C)CCO)C(=O)OC[C@H]1O[C@@H](O[C@@H]2OC=C(C(=O)O)[C@H]3CC[C@](C)(O)[C@@H]23)C(O)[C@@H](O)C1O (stereo not given in full)
inactive: Potency [1] | Potency [2] | Potency [3]

C=C(C)[C@@H]1CC[C@]2(C(=O)O)CC[C@]3(C)C(CCC4[C@]5(C)C(CC[C@]43C)C(C)(C)[C@@H](O)[C@@H]5C(=O)O)C12 (stereo not given in full)
inactive: Potency [1] | Potency [2] | Potency [3]

COC(=O)C[C@@H]1C(C(=O)O)=CO[C@@H](O[C@@H]2O[C@H](CO)[C@@H](O)[C@H](O)[C@H]2O)/C1=C\COC(=O)/C=C/c1ccc(O)c(OC)c1
inactive: Potency [1] | Potency [2] | Potency [3]

C=C1C2CCC3C(CCC4[C@@]3(C)CCC[C@@]4(C)C(=O)O)(C2)[C@@H]1OC(=O)/C(C)=C\C (stereo not given in full)
inactive: Potency [1] | Potency [2] | Potency [3]
